Laboratory results: PubChem BioAssay
Calls of active or inactive are those of the source.

Test: resazurin metabolic signal in HepG2 cells – cell-based, resazurin fluorescence, 24 h, PK04 Diversity Set, profiling panel (AID 1172); further: test concentration not given here
Conditions: HepG2 viability, higher = more signal
Molecule COC(=O)C1=CC(c2ccc(CO)cc2)=CC(c2cccs2)N(Cc2cccc(OC(F)(F)F)c2)C=C1C(=O)OC (stereo not given) has a z-score of -0.55. O=C1O[C@H](c2ccccc2)[C@H](c2ccccc2)N2[C@H]1[C@@H](C(=O)NC[C@H](O)c1ccccc1)[C@]1(C(=O)Nc3ccc(C#CC4=CCCCC4)cc31)[C@H]2c1ccc(OCCO)cc1 gave a z-score of 0.0374. For CC[C@H]1C2=C3C(CC[C@H]4C(OC)OC[C@](C)([C@@H]34)N(C(=O)OC(C)(C)C)C2)C(CO)C1CO (stereo not given in full), the z-score was -0.453.

Test: budding yeast growth changes without added modifier – OD600, strain BY4716, 24 h, basal condition, primary screen (AID 1173)
Conditions: S. cerevisiae BY4716 growth, OD600, 24 h; higher = more signal, called active from +8 up or from −8 down
For COC(=O)Cn1c(C(=O)N2CCCC2)cc2c1C[C@H]1CN(C(=O)c3ccccc3)[C@@](Cc3ccccc3)(C(=O)OC)[C@@H]21, the z-score was 1.37 (inactive). In the case of O=C1C[C@@](C(=O)NCCN2CCOCC2)(c2ccc([N+](=O)[O-])cc2)[C@@H](c2ccc(CO)cc2)N1C1CCCCC1, the z-score is reported as -0.359 (inactive). In the case of CC(=O)NCCCC[C@@H]1NC(=O)[C@H]2C[C@@H](C(=O)NCCCCCCN(C)C)[C@@H](c3cccc(OCCO)c3)N2C1=O, the z-score is reported as -1.16 (inactive). In the case of CC(C)(C)OC(=O)CC[C@]1(C(=O)N2CCCCC2)N=C(c2ccc(OCCCO)cc2)O[C@H]1c1ccccc1, the z-score is reported as -1.05 (inactive). With CC(=O)NCCCC[C@@H]1NC(=O)[C@H]2C[C@@H](C(=O)NCCCCCCN(C)C)[C@@H](c3ccc(O)cc3)N2C1=O the z-score was -0.191 (inactive). With O=C1C2C=CC(C(O)Cc3ccccc3)N(Nc3ccc([N+](=O)[O-])cc3)C2C(=O)N1c1ccccc1 (stereo not given) the z-score was -0.168 (inactive). With C=C(COC)C(=O)CC[C@H](OC(=O)c1ccccc1-c1ccccc1C(=O)O)c1cccc(OCCO)c1 the z-score was -17.1 (active).
